The list is not random: actives were taken first. Their share in the collection is about 5.7%.
ATXN2 expr inh: inhibitors of ATXN2 expression; Potency, µM (top dose mostly 57 µM), for inactives: top-dose activity change, negative = inhibition, most hits filed as inhibitors; 360,000 tested, 0.72% active; HEK-293 ATXN2-luciferase reporter, luminescence, 24 h; further: potency means the concentration at half of the fitted maximal effect; on the % scale 0 is the no-effect control and ±100 the full control effect; nearly all actives have a fitted effect of over 55% in size
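ATXN2-luciferase reporter cells (luciferase flanked by upstream and downstream ATXN2 gene portions) were treated 24 h at 37 °C with compounds at up to 57 uM. SteadyGlo luminescence gave expression; GF-AFC fluorescence gave viability.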
TGFb inhibitor: inhibitors of TGF-b signaling; HepG2 CAGA-GFP TGF-b/SMAD3 reporter, GFP fluorescence, 18 h; TGF-beta stimulated, 500 pg/mL final; Potency, µM (doses to about 46.1 µM), inactives show at the top dose activity, negative = inhibition, usual class: inhibitors; 410,000 tested, 1.2% active; AID 588855; further: potency means the concentration at half of the fitted maximal effect; on the % scale 0 is the no-effect control and ±100 the full control effect; nearly all actives have a fitted effect of over 65% in size
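Using HEPG2 CAGA-GFP reporter cells at 1000 cells/well, we pinned test compounds, stimulated with recombinant TGF-beta (500 pg/mL final) and measured total well GFP after 18 h.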
IL-1B inflam inh: inflammasome signaling inhibition, IL-1 beta readout; THP-1 LPS/ATP IL-1B secretion, AlphaLISA, 16 h; hits give low values; activity change, % at 57.5 µM; 360,000 tested, 4.7% active; in the data active means activity change below about -50%; inconclusive means mostly about -30% to -49%; further: on the % scale 0 is the no-effect control and ±100 the full control effect
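Secreted IL-1B measured by AlphaLISA bead assay after 16 h compound exposure of THP-1 cells; compounds (final up to 57.5 uM) added 1 h before LPS (250 ng/mL) and ATP (1.25 mM) stimulation; lower signal means less secretion.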
S2 tox: reduces viability in counter-screen for ATXN expression inhibitors. S2 cells (HEK-293 line with an ATXN2-luciferase reporter) viability, CellTiter-Fluor protease fluorescence, 24 h. Potency, µM (top dose mostly 56.7 µM), usual class: cytotoxic. 400,000 tested, 0.49% active; further: potency means the concentration at half of the fitted maximal effect; nearly all actives have a fitted effect of over 40% in size
HepG2 tox-1: counter-screen for TGF-b inhibitors: cytotoxicity in HepG2 cells. HepG2 CAGA-GFP viability, ATP luminescence, 18 h. Potency, µM (series often up to 46.1 µM), for the others: top-dose activity change, negative = cytotoxicity, hits mostly cytotoxic. 410,000 tested, 0.76% active; further: potency means the concentration at half of the fitted maximal effect
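CellTiter-Glo luminescence gave cytotoxicity after 18 hours at 37 degrees C. The cells were HepG2 CAGA-GFP in 1% FBS DMEM, stimulated with 500 pg/mL TGF-beta after compound addition. %Activity was normalised to no-cell wells (complete cell-killing) and DMSO (no toxicity), and curves were fitted and classified.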
TGFb confirm: confirmation of TGF-b signaling inhibitors in HepG2 reporter cells. shares compounds with TGFb inhibitor. HepG2 CAGA-GFP TGF-b reporter, GFP fluorescence, 18 h; cells stimulated with TGF-beta, 500 pg/mL. Potency, µM (series often up to 46.1 µM), for the others: at the highest dose activity, negative = inhibition, actives largely listed as inhibitors. 1,600 tested, 63% active. AID 720534; further: potency means the concentration at half of the fitted maximal effect; on the % scale 0 is the no-effect control and ±100 the full control effect; nearly all actives have a fitted effect of over 65% in size
HepG2 tox-2: counter-screen for TGF-b inhibitors: cytotoxicity in HepG2 cells; shares compounds with TGFb inhibitor; HepG2 CAGA-GFP viability, ATP luminescence, 18 h; cells stimulated with TGF-beta, 500 pg/mL; Potency, µM (titrated, usually from 46.1 µM), without a hit: at the top dose activity, negative = cytotoxicity, usual class: inhibitors; 1,600 tested, 27% active; further: potency means the concentration at half of the fitted maximal effect; on the % scale 0 is the no-effect control and ±100 the full control effect; nearly all actives have a fitted effect of over 70% in size
CCL64 TGFb inh: TGF-b inhibition, CCL64 orthogonal assay | 1,600 tested, 41% active | CCL64 CAGA-GFP reporter, TGF-b stimulated, GFP fluorescence, 18 h | Potency, µM (titrated, usually from 46.1 µM), inactives show at the top dose activity, negative = inhibition, usual class: inhibitors | shares compounds with TGFb inhibitor | AID 720536; further: potency means the concentration at half of the fitted maximal effect; nearly all actives have a fitted effect of over 65% in size
COP TGFb inh: TGF-b inhibition validated with COP promoter | shares compounds with TGFb inhibitor | HepG2 COP-GFP TGF-b reporter, GFP fluorescence, 18 h; cells stimulated by added recombinant TGF-beta | Potency, µM (top dose mostly 46.1 µM), for inactives: top-dose activity, negative = inhibition, usual class: inhibitors | 1,600 tested, 3% active | AID 720537; further: potency means the concentration at half of the fitted maximal effect; nearly all actives have a fitted effect of over 70% in size
Starred values were filed as active, the others as inactive; i = inactive; u = inconclusive; x = no result given. Unless noted, the call rests on the fitted dose curve; in most records, active means well fitted curve in the direction sought with a large enough effect; inconclusive means small, poorly fitted or top-dose-only effect, or another doubt; inactive means no such curve, though single readings can be large; an effect the other way counts as inactive or inconclusive.

SMILES	ATXN2 expr inh	TGFb inhibitor	IL-1B inflam inh	S2 tox	HepG2 tox-1	TGFb confirm	HepG2 tox-2	CCL64 TGFb inh	COP TGFb inh
COc1cc2oc3ccc(C#Cc4ccc(N)cc4)cc3c(=O)c2cc1OC	11%	-16%	-23	i	-37%	x	x	x	x
CC(C)c1ccc(S(=O)(=O)Nc2ccc(SC(F)F)cc2)cc1	-26%	u	15	u	-53%	x	x	x	x
CC(C(=O)N1CCc2ccccc21)N1CCN(c2cccc(C(F)(F)F)c2)CC1 (centres undefined)	-17%	7.1µM*	u	i	-39%	u	3%	u	-9%
COc1ccc(CNC(=O)[C@@H]2CC=C[C@@H]3CCN(Cc4ccc(Cl)c(Cl)c4)C(=O)[C@@H]32)cc1	u	16µM*	0	u	-13%	21µM*	u	u	30%
O=C(Nc1ccc(N2CCOCC2)c(Cl)c1)c1ccc([N+](=O)[O-])o1	x	8.9µM*	-105*	u	13µM*	15µM*	21µM*	13µM*	u
Cc1ccc(CN=C(N)Nc2nc(C)cc(C)n2)cc1	-26%	16µM*	-52*	i	-2%	15µM*	u	u	12%
Cc1cccc(C)c1N(CC(=O)Nc1cc(Cl)ccc1Oc1ccccc1)S(C)(=O)=O	-10%	u	-12	i	14%	u	-17%	-24%	1%
O=C(NCc1ccccc1)C(=O)NCC(c1ccc2c(c1)OCO2)N1CCOCC1 (centres undefined)	x	0%	x	x	-13%	x	x	x	x
O=c1[nH]c(C2CCN(S(=O)(=O)c3ccc4c(c3)OCCO4)CC2)nc2c1nnn2Cc1cccc(F)c1	-11%	-30%	-4	i	-3%	x	x	x	x
COc1ccc(C(NC(=O)CN2C(=O)NC3(CCc4ccccc43)C2=O)c2ccccc2)cc1 (centres undefined)	x	u	u	u	-9%	u	-13%	-23%	-10%
COc1ccc2c(c1)CCC2=O	x	1%	x	x	-15%	x	x	x	x
Cc1ccccc1NCc1ccc(O)c2ncccc12	u	10µM*	45	i	-41%	u	u	5.8µM*	26%
CN(C)CCNC(=O)c1cccc2[nH]c(-c3ccncc3)nc12	u	10µM*	-82*	u	-41%	16µM*	21µM*	13µM*	21%
CCOc1ccc(N/C(N)=N/c2nc(C)cc(C)n2)cc1	x	u	-3	u	-28%	-28%	-26%	u	8%
CC(C)CCNC(=O)C(c1ccco1)N(Cc1cccs1)C(=O)Cn1nnc2ccccc21 (centres undefined)	3%	7.1µM*	-27	i	18%	u	9%	u	1%
CCCOc1cccc(OCC(=O)Nc2nc3ccccc3[nH]2)c1	-13%	0%	10	i	-36%	x	x	x	x
CC1CCc2[nH]c3ccc(C(=O)N4CCCC(C(F)(F)F)C4)cc3c2C1 (centres undefined)	6%	14µM*	-62*	i	8%	u	u	21µM*	58%
COc1cccc(Cn2c(Oc3cc(C)cc(C)c3)nc3c2c(=O)n(C)c(=O)n3C)c1	-11%	0%	x	i	-3%	x	x	x	x

Source: PubChem (National Center for Advancing Translational Sciences (NCATS))
